# Laboratory results from article PMC5540273 (PLoS ONE, 2017).
# Where “and” joins values, the source holds several entries; their conditions need not be identical. Equal values may be shown once. Read-outs that look alike come from different tables or passages of the source.
# Key:
# Conditions in all cases: n = 1
# CAMK1B = system: CAMK1B
# CAMK1D = system: CAMK1D
# CAMK1G = system: CAMK1G
# CAMK1 = system: CAMK1
# CAMK2A = system: CAMK2A
# CAMK2B = system: CAMK2B
# CAMK2D = system: CAMK2D
# CAMK2G = system: CAMK2G
# CAMK4 = system: CAMK4
# CAMKK1 = system: CAMKK1
# [1] = concentration: 1 μM, replicates: in singlicate
# [2] = concentration: 1 μM,replicates: in singlicate, 1 µM
# 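Also: KINOMEscan kinase panel screen.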
structure (smiles),measurement,setting,value
Cc1cccc(-c2nc(C)cc(Nc3ccncc3)n2)n1 [GSK257997],%Inh,CAMK1B; [1],12%
same,%Inh,CAMK1D; [1],14%
same,%Inh,CAMK1G; [1],99.4%
same,%Inh,CAMK1; [1],10%
same,%Inh,CAMK2A; [1],0%
same,%Inh,CAMK2B; [1],0%
same,%Inh,CAMK2D; [1],94.2%
same,%Inh,CAMK2G; [1],12%
same,%Inh,CAMK4; [1],0%
same,%Inh,CAMKK1; [1],0%
CS(=O)(=O)c1ccc(-c2c(-c3ncn[nH]3)sc(N3CCOCC3)c2C#N)cc1,%Inh,CAMK1B; [1],25%
same,%Inh,CAMK1D; [1],16%
same,%Inh,CAMK1G; [1],11%
same,%Inh,CAMK1; [1],13%
same,%Inh,CAMK2A; [1],14%
same,%Inh,CAMK2B; [1],30%
same,%Inh,CAMK2D; [1],6%
same,%Inh,CAMK2G; [1],11%
same,%Inh,CAMK4; [1],18%
same,%Inh,CAMKK1; [1],19%
Cc1cccc(-c2cc(Nc3ccncc3)c3ccccc3n2)n1 [GSK223675],%Inh,CAMK1B; [1],25%
same,%Inh,CAMK1D; [1],26%
same,%Inh,CAMK1G; [1],6%
same,%Inh,CAMK1; [1],17%
same,%Inh,CAMK2A; [1],0%
same,%Inh,CAMK2B; [1],0%
same,%Inh,CAMK2D; [1],20%
same,%Inh,CAMK2G; [1],26%
same,%Inh,CAMK4; [1],0%
same,%Inh,CAMKK1; [1],12%
Cc1ccc(NC(=O)Nc2cccc(C(F)(F)F)c2)cc1 [GSK955403],%Inh,CAMK1B; 1 µM,0%
same,%Inh,CAMK1D; 1 µM,25%
same,%Inh,CAMK1G; 1 µM,10%
same,%Inh,CAMK1; 1 µM,7%
same,%Inh,CAMK2A; 1 µM,32%
same,%Inh,CAMK2B; 1 µM,25%
same,%Inh,CAMK2D; 1 µM,8%
same,%Inh,CAMK2G; 1 µM,4%
same,%Inh,CAMK4; 1 µM,5%
same,%Inh,CAMKK1; 1 µM,9%
Cc1ccc(C(=O)Nc2ccc(Nc3ccnc4cc(-c5ccccn5)ccc34)cc2O)cc1.Cl [GW440146],%Inh,CAMK1B; [1],13%
same,%Inh,CAMK1D; [1],20%
same,%Inh,CAMK1G; [1],0%
same,%Inh,CAMK1; [1],39%
same,%Inh,CAMK2A; [1],0%
same,%Inh,CAMK2B; [1],0%
same,%Inh,CAMK2D; [1],0%
same,%Inh,CAMK2G; [1],8%
same,%Inh,CAMK4; [1],0%
same,%Inh,CAMKK1; [1],0%
Cc1cc(N2Cc3ccccc3C2)nc(Nc2ccc(S(=O)(=O)N3CCOCC3)cc2)n1.Cl [GSK1669917],%Inh,CAMK1B; [1],4%
same,%Inh,CAMK1D; [1],9%
same,%Inh,CAMK1G; [1],0%
same,%Inh,CAMK1; [1],5%
same,%Inh,CAMK2A; [1],0%
same,%Inh,CAMK2B; [1],0%
same,%Inh,CAMK2D; [1],2%
same,%Inh,CAMK2G; [1],20%
same,%Inh,CAMK4; [1],0%
same,%Inh,CAMKK1; [1],0%
Fc1cc(Cl)ccc1Nc1ccnc2cc(I)ccc12 [GW551191],%Inh,CAMK1B; [1],5%
same,%Inh,CAMK1D; [1],0%
same,%Inh,CAMK1G; [1],0%
same,%Inh,CAMK1; [1],0%
same,%Inh,CAMK2A; [1],0%
same,%Inh,CAMK2B; [1],0%
same,%Inh,CAMK2D; [1],1%
same,%Inh,CAMK2G; [1],14%
same,%Inh,CAMK4; [1],0%
same,%Inh,CAMKK1; [1],0%
COc1ccc(Nc2nccc(NCCNC(=O)Nc3ccccc3F)n2)cc1 [GSK1379901],%Inh,CAMK1B; [1],35%
same,%Inh,CAMK1D; [1],3%
same,%Inh,CAMK1G; [1],69%
same,%Inh,CAMK1; [1],1%
same,%Inh,CAMK2A; [1],0%
same,%Inh,CAMK2B; [1],0%
same,%Inh,CAMK2D; [1],51%
same,%Inh,CAMK2G; [1],13%
same,%Inh,CAMK4; [1],0%
same,%Inh,CAMKK1; [1],0%
Cc1ccc(NC(=O)Nc2cc(C(C)(C)C)nn2-c2ccccc2)cc1 [GSK1014915],%Inh,CAMK1B; [1],33%
same,%Inh,CAMK1D; [1],3%
same,%Inh,CAMK1G; [1],0%
same,%Inh,CAMK1; [1],0%
same,%Inh,CAMK2A; [1],0%
same,%Inh,CAMK2B; [1],0%
same,%Inh,CAMK2D; [1],0%
same,%Inh,CAMK2G; [1],14%
same,%Inh,CAMK4; [1],0%
same,%Inh,CAMKK1; [1],12%
COc1ccc(Nc2nccc(-c3cccc(NC(=O)c4cc5cc(F)ccc5[nH]4)c3)n2)cc1 [GSK1229782],%Inh,CAMK1B; [1],0%
same,%Inh,CAMK1D; [1],20%
same,%Inh,CAMK1G; [1],13%
same,%Inh,CAMK1; [1],36%
same,%Inh,CAMK2A; [1],0%
same,%Inh,CAMK2B; [1],0%
same,%Inh,CAMK2D; [1],23%
same,%Inh,CAMK2G; [1],34%
same,%Inh,CAMK4; [1],0%
same,%Inh,CAMKK1; [1],20%
COc1cccc(-c2cc(-c3c[nH]nc3-c3ccccn3)ccn2)c1 [GW680338],%Inh,CAMK1B; [1],22%
same,%Inh,CAMK1D; [1],14%
same,%Inh,CAMK1G; [1],0%
same,%Inh,CAMK1; [1],0%
same,%Inh,CAMK2A; [1],0%
same,%Inh,CAMK2B; [1],0%
same,%Inh,CAMK2D; [1],16%
same,%Inh,CAMK2G; [1],15%
same,%Inh,CAMK4; [1],0%
same,%Inh,CAMKK1; [1],0%
CC1=C(C(=O)Nc2cc3cn[nH]c3cc2F)C(c2ccc(C(F)(F)F)cc2)CC(=O)N1 (centres unmarked) [GSK429286],%Inh,CAMK1B; [1],8%
same,%Inh,CAMK1D; [1],7%
same,%Inh,CAMK1G; [1],0%
same,%Inh,CAMK1; [1],0%
same,%Inh,CAMK2A; [1],0%
same,%Inh,CAMK2B; [1],0%
same,%Inh,CAMK2D; [1],0%
same,%Inh,CAMK2G; [1],24%
same,%Inh,CAMK4; [1],0%
same,%Inh,CAMKK1; [1],17%
COc1ccc(C2=C(Nc3cccc(C(=O)O)c3)C(=O)NC2=O)cc1 [SB-390765],%Inh,CAMK1B; [1],44%
same,%Inh,CAMK1D; [1],18%
same,%Inh,CAMK1G; [1],0%
same,%Inh,CAMK1; [1],23%
same,%Inh,CAMK2A; [1],5%
same,%Inh,CAMK2B; [1],0%
same,%Inh,CAMK2D; [1],16%
same,%Inh,CAMK2G; [1],26%
same,%Inh,CAMK4; [1],0%
same,%Inh,CAMKK1; [1],0%
Cc1ccccc1-n1cnc2c(N)ncnc21 [SKF-97510],%Inh,CAMK1B; [1],0%
same,%Inh,CAMK1D; [1],5%
same,%Inh,CAMK1G; [1],0%
same,%Inh,CAMK1; [1],0%
same,%Inh,CAMK2A; [1],24%
same,%Inh,CAMK2B; [1],14%
same,%Inh,CAMK2D; [1],4%
same,%Inh,CAMK2G; [1],4%
same,%Inh,CAMK4; [1],0%
same,%Inh,CAMKK1; [1],1%
CSc1nn2c(=O)cc(N3CCOCC3)nc2n1Cc1cccc(C(F)(F)F)c1C [GSK2363608],%Inh,CAMK1B; [2],31% and 0%
same,%Inh,CAMK1D; [2],9% and 19%
same,%Inh,CAMK1G; [2],0% and 11%
same,%Inh,CAMK1; [2],1% and 13%
same,%Inh,CAMK2A; [1],0%
same,%Inh,CAMK2B; [1],0%
same,%Inh,CAMK2D; [2],2% and 19%
same,%Inh,CAMK2G; [2],0% and 15%
same,%Inh,CAMK4; [1],0%
same,%Inh,CAMKK1; [1],0%
Cn1ccc2ncnc(Oc3ccc(Nc4nc5ccccc5[nH]4)cc3)c21,%Inh,CAMK1B; [1],0%
same,%Inh,CAMK1D; [1],0%
same,%Inh,CAMK1G; [1],0%
same,%Inh,CAMK1; [1],0%
same,%Inh,CAMK2A; [1],7%
same,%Inh,CAMK2B; [1],5%
same,%Inh,CAMK2D; [1],2%
same,%Inh,CAMK2G; [1],0%
same,%Inh,CAMK4; [1],0%
same,%Inh,CAMKK1; [1],14%
CCCc1ccc(S(=O)(=O)NC2CCN(c3ccnc(Nc4ccc(F)cc4)n3)C2)cc1 (centres unmarked) [GSK1379715],%Inh,CAMK1B; [1],6%
same,%Inh,CAMK1D; [1],0%
same,%Inh,CAMK1G; [1],0%
same,%Inh,CAMK1; [1],0%
same,%Inh,CAMK2A; [1],0%
same,%Inh,CAMK2B; [1],0%
same,%Inh,CAMK2D; [1],0%
same,%Inh,CAMK2G; [1],0%
same,%Inh,CAMK4; [1],0%
same,%Inh,CAMKK1; [1],12%
